From PubChem BioAssay AID449748 (Broad Institute, 2010)
Screen size: about 2,200 compounds; about 2,200 (100%) were called active. So high a share suggests a set chosen from earlier hits. The list shows a part of the results. Measured potencies and affinities stand elsewhere. Results filed as inconclusive are left out. How the calls were made is not given here.

Assay: PubChem AID 449748
Conditions: cancer stem cell-like cells viability, luminescence; series mostly up to 19.5 µM

| SMILES | outcome |
| --- | --- |
| CSc1ccccc1C(=O)Nc1cc(C)ccc1C | inactive |
